# Test results: PubChem BioAssay (Tox21)
# Inconclusive results are not listed. A call without a number means that no potency is given here. The source made the active and inactive calls. Unless noted, calls come from the whole dose curve; as a rule, active = well fitted curve in the direction sought with a large enough effect in the repeat runs; inconclusive = weak or mixed curves; inactive = no such curve, though single readings can be large; an effect the other way counts as inactive or inconclusive.
# Tests used:
# [1] = qHTS assay to test for compound auto fluorescence at 535 nm (green) in HEK293 cells (AID 720680)
# [2] = qHTS assay to test for compound auto fluorescence at 460 nm (blue) in HEK293 cell free culture (AID 720681)
# Summary of the method: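 Blue fluorescence (Ex 405/Em 460 nm, triamterene-equivalent) was read immediately after pin transfer of compound or DMSO into medium (DMEM, 10% FBS) without cells.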
# [3] = qHTS assay to test for compound auto fluorescence at 535 nm (green) in HEK293 cell free culture (AID 720682)
# Summary of the method: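 No cells present: wells hold DMEM supplemented with 10% FBS, into which compound or vehicle is pinned. Green emission is then recorded (485 nm excitation, 535 nm emission) and scaled to fluorescein.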
# [4] = qHTS assay to test for compound auto fluorescence at 590 nm (red) in HepG2 cell free culture (AID 720684)
# Summary of the method: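 No cells present: MEM + 10% FBS only. Compound pinned in, red label read (540/590 nm). Activity = fluorescence equivalent to Rose Bengal sodium.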
# [5] = qHTS assay to test for compound auto fluorescence at 460 nm (blue) in HepG2 cell free culture (AID 720685)
# Summary of the method: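 Cell-free plates of MEM plus 10% FBS received 23 nL compound or DMSO vehicle; blue-channel (405/460 nm) intensity scored against triamterene as reference fluorophore.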
# [6] = qHTS assay to test for compound auto fluorescence at 535 nm (green) in HepG2 cell free culture (AID 720686)
# [7] = qHTS assay to test for compound auto fluorescence at 460 nm (blue) in HepG2 cells (AID 720687)
# Summary of the method: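 Blue-channel autofluorescence (Ex/Em 405/460 nm, triamterene-equivalent) was measured after 1 hr compound exposure at 37 C, 5% CO2. Cells were HepG2, plated overnight at 37 C in MEM plus 10% FBS.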
# [8] = target: Glucocorticoid receptor (Homo sapiens) (UniProt P04150); assay: qHTS assay to identify small molecule agonists of the glucocorticoid receptor (GR) signaling pathway (AID 720691; active = well fitted activation curve with a large enough effect in the signal ratio in the repeat runs, not every such curve was filed as active; the % refers to the signal ratio); conditions: GR-bla HeLa, beta-lactamase reporter ratio, 18 h; activation: at 62.4 µM (top of the series)
# Glucocorticoid receptor (Homo sapiens), sequence (P04150 whole entry, looked up): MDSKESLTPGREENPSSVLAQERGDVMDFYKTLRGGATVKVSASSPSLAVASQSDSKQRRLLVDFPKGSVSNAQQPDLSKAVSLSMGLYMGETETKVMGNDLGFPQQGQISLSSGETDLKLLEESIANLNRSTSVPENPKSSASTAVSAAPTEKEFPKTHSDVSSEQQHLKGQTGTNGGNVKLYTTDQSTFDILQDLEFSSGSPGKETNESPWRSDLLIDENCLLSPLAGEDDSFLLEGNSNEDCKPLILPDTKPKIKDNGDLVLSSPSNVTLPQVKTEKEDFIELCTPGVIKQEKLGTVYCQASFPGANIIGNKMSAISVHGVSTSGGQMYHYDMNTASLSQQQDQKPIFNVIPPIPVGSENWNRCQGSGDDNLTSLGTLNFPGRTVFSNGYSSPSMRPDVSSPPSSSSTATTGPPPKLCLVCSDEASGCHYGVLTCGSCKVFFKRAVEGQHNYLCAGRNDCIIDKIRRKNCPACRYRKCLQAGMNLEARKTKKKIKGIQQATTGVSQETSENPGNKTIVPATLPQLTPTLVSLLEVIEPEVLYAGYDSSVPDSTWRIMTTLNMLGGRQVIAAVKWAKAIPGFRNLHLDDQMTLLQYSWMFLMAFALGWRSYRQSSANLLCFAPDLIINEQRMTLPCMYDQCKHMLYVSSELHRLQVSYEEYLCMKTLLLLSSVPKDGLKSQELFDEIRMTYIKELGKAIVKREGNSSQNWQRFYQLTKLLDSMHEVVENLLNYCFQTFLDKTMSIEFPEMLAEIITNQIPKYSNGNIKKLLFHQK
# Summary of the method: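 Cells: GR-bla HeLa, endogenous GR with stably integrated GRE-beta-lactamase reporter. Treatment 18 h, 37 C, compounds delivered in DMSO. Detection via LiveBLAzer B/G FRET substrate, 2 h RT, fluorescence intensity.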
# [9] = target: Glucocorticoid receptor (Homo sapiens) (UniProt P04150); assay: qHTS assay to identify small molecule antagonists of the glucocorticoid receptor (GR) signaling pathway (AID 720692; active = well fitted inhibition curve with a large enough effect in the signal ratio in the repeat runs, not every such curve was filed as active; the % refers to the signal ratio)
# Summary of the method: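 Quantitative HTS in antagonist format: HeLa cells expressing endogenous GR and a stably integrated GRE-bla reporter, stimulated with 5 nM dexamethasone (final) alongside test compounds for 18 h.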
# [10] = qHTS assay to identify small molecule antagonists of the glucocorticoid receptor (GR) signaling pathway - cell viability counter screen (AID 720693); note: nearly all actives have a fitted effect of over 55% in size
# [11] = qHTS assay for identifying genotoxic compounds that show differential cytotoxicity against isogenic chicken DT40 cell lines with known DNA damage response pathways - wild type cell line (AID 743012); note: nearly all actives have a fitted effect of over 60% in size; note: potency is the fitted concentration of half-maximal effect
# Summary of the method: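 Luminescent ATP viability signal (CellTiter-Glo, 30 min RT) recorded after wild type DT40 cells were incubated with compounds for 40 h at 37 C/5% CO2.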
# [12] = qHTS assay for identifying genotoxic compounds that show differential cytotoxicity against isogenic chicken DT40 cell lines with known DNA damage response pathways - Rev3 mutant cell line (AID 743014); note: nearly all actives have a fitted effect of over 55% in size; note: potency is the fitted concentration of half-maximal effect
# [13] = qHTS assay for identifying genotoxic compounds that show differential cytotoxicity against isogenic chicken DT40 cell lines with known DNA damage response pathways - Rad54/Ku70 mutant cell line (AID 743015); note: nearly all actives have a fitted effect of over 60% in size; note: potency is the fitted concentration of half-maximal effect
# [14] = qHTS assay to identify small molecule antagonists of the androgen receptor (AR) signaling pathway - cell viability counter screen (AID 743033; note: nearly all actives have a fitted effect of over 45% in size)
# [15] = qHTS assay to identify small molecule antagonists of the androgen receptor (AR) signaling pathway using the MDA cell line - cell viability counter screen (AID 743041; note: nearly all actives have a fitted effect of over 45% in size; note: potency is the fitted concentration of half-maximal effect)
# Summary of the method: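 Using the breast carcinoma line MDA-kb2 AR-luc, test chemicals were co-incubated with R1881 for 16 h; CellTiter-Fluor reagent, added at 15.5 h, provided a fluorescence measure of live cells.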
# [16] = qHTS assay to test for compound auto fluorescence at 590 nm (red) in HEK293 cell free culture (AID 720683)
# Summary of the method: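 Red-channel autofluorescence of compounds in culture medium (DMEM, 10% FBS), no cells, measured at 540/590 nm. Rose Bengal sodium is the reference fluorophore for equivalence.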
# [17] = target: Androgen receptor (Homo sapiens) (UniProt P10275); assay: qHTS assay to identify small molecule antagonists of the androgen receptor (AR) signaling pathway (AID 743035; active = well fitted inhibition curve with a large enough effect in the signal ratio in the repeat runs, not every such curve was filed as active; the % refers to the signal ratio)
# Androgen receptor (Homo sapiens), sequence (P10275 whole entry, looked up): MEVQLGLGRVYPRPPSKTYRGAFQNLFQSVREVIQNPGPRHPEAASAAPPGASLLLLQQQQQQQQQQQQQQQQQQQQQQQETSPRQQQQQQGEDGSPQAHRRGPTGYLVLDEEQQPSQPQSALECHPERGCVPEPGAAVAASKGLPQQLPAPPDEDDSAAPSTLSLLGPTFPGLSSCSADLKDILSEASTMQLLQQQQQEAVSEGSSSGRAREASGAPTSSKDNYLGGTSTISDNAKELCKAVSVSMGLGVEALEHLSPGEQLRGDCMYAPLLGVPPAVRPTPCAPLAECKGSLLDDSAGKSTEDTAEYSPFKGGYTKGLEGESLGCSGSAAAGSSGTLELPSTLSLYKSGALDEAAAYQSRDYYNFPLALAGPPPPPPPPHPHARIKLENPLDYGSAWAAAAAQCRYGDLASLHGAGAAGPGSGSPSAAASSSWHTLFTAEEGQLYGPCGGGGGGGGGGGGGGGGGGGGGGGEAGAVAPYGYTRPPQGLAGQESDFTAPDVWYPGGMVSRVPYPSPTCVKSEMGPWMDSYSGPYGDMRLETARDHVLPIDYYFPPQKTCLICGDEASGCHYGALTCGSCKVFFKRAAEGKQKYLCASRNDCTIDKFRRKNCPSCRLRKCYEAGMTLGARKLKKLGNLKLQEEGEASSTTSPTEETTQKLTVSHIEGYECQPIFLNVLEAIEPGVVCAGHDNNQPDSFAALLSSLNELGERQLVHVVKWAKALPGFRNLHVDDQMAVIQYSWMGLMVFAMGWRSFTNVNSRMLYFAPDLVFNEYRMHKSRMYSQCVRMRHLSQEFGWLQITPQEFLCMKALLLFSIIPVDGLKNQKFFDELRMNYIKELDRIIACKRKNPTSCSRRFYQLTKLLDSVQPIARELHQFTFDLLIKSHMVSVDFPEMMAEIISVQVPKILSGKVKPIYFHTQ
# Summary of the method: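 Quantitative HTS of the Tox21 10K library used HEK293 AR-UAS-bla cells stimulated with R1881 alongside compound for 16 h at 37C, followed by beta-lactamase FRET detection (LiveBLAzer B/G, 2 h, RT).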
# [18] = target: Androgen receptor (Homo sapiens) (UniProt P10275); assay: qHTS assay to identify small molecule agonists of the androgen receptor (AR) signaling pathway (AID 743036; active = well fitted activation curve with a large enough effect in the signal ratio in the repeat runs, with a control signal flat, not every such curve was filed as active; the % refers to the signal ratio)
# Summary of the method: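 Quantitative HTS of the Tox21 10K library in HEK293 cells bearing a stably integrated UAS-controlled beta-lactamase reporter. Compound exposure lasted 16 h at 37C. Reporter activity was detected by FRET substrate fluorescence after 2 h at room temperature.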
# [19] = target: Androgen receptor (Homo sapiens) (UniProt P10275); assay: qHTS assay to identify small molecule agonists of the androgen receptor (AR) signaling pathway using the MDA cell line (AID 743040; note: nearly all actives have a fitted effect of over 20% in size; note: potency is the fitted concentration of half-maximal effect)
# Summary of the method: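 Stable MMTV-luciferase reporter in MDA-kb2 cells; note the promoter carries GR as well as AR response elements. 16 h compound treatment, 37C, 0% CO2; ONE-Glo luminescence endpoint.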
# [20] = target: Androgen receptor (Homo sapiens) (UniProt P10275); assay: qHTS assay to identify small molecule antagonists of the androgen receptor (AR) signaling pathway using the MDA cell line (AID 743042; note: nearly all actives have a fitted effect of over 55% in size)
# Summary of the method: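 Antagonist mode: compounds plus R1881 agonist added to MDA-kb2 AR-luc cells, incubated 16 h at 37C. Luciferase reporter luminescence quantified, with multiplexed CellTiter-Fluor readout for cell viability.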
Structure (SMILES),Potency [1],Potency [2],Potency [3],Potency [4],outcome [5],Potency [6],outcome [7],Potency [8],Potency [9],Potency [10],Potency [11],Potency [12],Potency [13],Potency [14],Potency [15],Potency [16],Potency [17],Potency [18],Potency [19],Potency [20]
NCCCNCCCCNC(=O)C(O)NC(=O)CCCCCCN=C(N)N (stereo not given),inactive,inactive,inactive,inactive,inactive,inactive,inactive,inactive,inactive,inactive,1060 nM (active),1680 nM (active),841 nM (active),inactive,inactive,,,,,
Cc1c(O)cc2c(c1C)O[C@](C)(CCC[C@H](C)CCC[C@H](C)CCCC(C)C)CC2,inactive,inactive,inactive,,inactive,inactive,inactive,inactive,inactive,inactive,inactive,,inactive,inactive,inactive,inactive,,,,
CCCCC[C@H](O)/C=C/[C@@H]1[C@H]2C/C(=C/CCCC(=O)O)O[C@H]2C[C@H]1O,inactive,inactive,inactive,,inactive,inactive,inactive,,,inactive,inactive,inactive,inactive,inactive,inactive,inactive,,,,
O=C(CCCCCCCCCCCCC1CCCC1)Nc1ccc(S(=O)(=O)c2ccc(NC(=O)CCCCCCCCCCCCC3CCCC3)cc2)cc1,inactive,inactive,inactive,,inactive,inactive,inactive,inactive,inactive,inactive,,,inactive,inactive,inactive,inactive,,,,
CCCCCCCN(CC)CCCC(O)c1ccc(NS(C)(=O)=O)cc1 (stereo not given),inactive,inactive,inactive,,inactive,inactive,inactive,inactive,inactive,inactive,,,26600 nM (active),,inactive,inactive,,,,
CCCC1C(=O)N2C(N(C)C)=Nc3ccc(C)cc3N2C1=O (stereo not given),inactive,inactive,inactive,inactive,inactive,inactive,inactive,inactive,inactive,inactive,inactive,inactive,inactive,inactive,inactive,,,,,
CCC(=O)NS(=O)(=O)c1ccc(-c2c(-c3ccccc3)noc2C)cc1,inactive,inactive,inactive,,,inactive,inactive,inactive,inactive,inactive,inactive,inactive,inactive,inactive,inactive,inactive,,,,
CN1CCC(OC(=O)C(Oc2ccc(Cl)cc2)Oc2ccc(Cl)cc2)CC1,inactive,inactive,inactive,,inactive,inactive,inactive,inactive,,inactive,inactive,inactive,inactive,inactive,inactive,inactive,,,,
CCCCCCCCCCCCCCCCCC(=O)OC[C@@H](O)[C@H]1OC[C@H](O)[C@H]1O,inactive,inactive,inactive,,inactive,inactive,inactive,inactive,inactive,inactive,,inactive,inactive,inactive,inactive,inactive,inactive,inactive,inactive,inactive
CC(C)CCC[C@@H](C)[C@H]1CC(=O)C2=C3CC[C@H]4C[C@@H](O)CC[C@]4(C)[C@H]3CC[C@@]21C,inactive,inactive,inactive,,inactive,inactive,inactive,inactive,,inactive,596 nM (active),298 nM (active),841 nM (active),inactive,inactive,inactive,inactive,inactive,inactive,inactive
O=C(/C=C/c1cccc(F)c1)NC1CC1,inactive,inactive,inactive,,,inactive,inactive,inactive,,inactive,inactive,inactive,inactive,inactive,,inactive,,,,
COc1ccc(C(=O)Nc2ccccc2CCC2CCCCN2C)cc1 (stereo not given),inactive,inactive,inactive,,inactive,inactive,inactive,inactive,inactive,inactive,,inactive,inactive,,inactive,inactive,,,,
CCC(=O)NCCC1CCc2ccc3c(c21)CCO3 (stereo not given),inactive,inactive,inactive,,inactive,inactive,inactive,inactive,inactive,inactive,26600 nM (active),,,,inactive,inactive,inactive,inactive,inactive,inactive
CCOc1ccc(N=Nc2ccc(N)cc2N)cc1,inactive,inactive,inactive,,inactive,inactive,inactive,,,,23700 nM (active),,21100 nM (active),inactive,15000 nM (active),inactive,,,473 nM (active),inactive
